From PubChem
USP17 inh: human USP17-like deubiquitinase inhibition; purified USP17, Ub-rhodamine cleavage fluorescence, 3 h; A8MUK1; hit rate 6.5% among 47,000; inhibition, % at 50 µM
Target sequence (A8MUK1 whole entry, looked up): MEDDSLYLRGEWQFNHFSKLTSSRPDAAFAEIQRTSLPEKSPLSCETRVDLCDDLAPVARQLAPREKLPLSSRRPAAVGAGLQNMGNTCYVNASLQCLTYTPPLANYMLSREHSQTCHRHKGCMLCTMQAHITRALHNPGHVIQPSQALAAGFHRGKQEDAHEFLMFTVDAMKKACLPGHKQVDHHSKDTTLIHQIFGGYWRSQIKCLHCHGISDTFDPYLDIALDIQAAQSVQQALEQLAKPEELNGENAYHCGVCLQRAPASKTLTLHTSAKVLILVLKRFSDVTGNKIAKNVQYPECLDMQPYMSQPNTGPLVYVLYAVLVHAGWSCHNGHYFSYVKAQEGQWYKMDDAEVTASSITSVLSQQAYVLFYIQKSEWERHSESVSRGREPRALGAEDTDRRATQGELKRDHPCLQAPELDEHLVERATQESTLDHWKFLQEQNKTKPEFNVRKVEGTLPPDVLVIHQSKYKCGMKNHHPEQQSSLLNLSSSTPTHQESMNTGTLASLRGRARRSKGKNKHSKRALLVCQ
USP8 block: human USP8 deubiquitinase inhibition; inhibition, % at 20 µM; AID 1645853; P40818; hit rate 4.2% among 47,000; purified USP8, Ub-rhodamine cleavage fluorescence, 30 min
USP10 inh: inhibitors of human USP10 deubiquitinase | inhibition, % at 20 µM | hit rate 1.1% among 47,000 | Q14694 | purified USP10, Ub-rhodamine fluorescence, 60 min | AID 1645856
USP28 block: inhibitors of human USP28 deubiquitinase | Q96RU2 | purified USP28, Ub-rhodamine cleavage fluorescence, 30 min | AID 1645857 | hit rate 3% among 47,000 | inhibition, % at 25 µM
USP30 inh: inhibitors of human USP30 deubiquitinase | hit rate 5.3% among 47,000 | purified USP30, Ub-rhodamine cleavage fluorescence | inhibition, % at 25 µM | AID 1645860 | Q70CQ3
Hits are given with their value; – = inactive; · = no result shown. Sampled rows, rich in hits. Any-hit rate of the full collection: about 13%. No stated cut-off is given here; in the data, active means inhibition above about 30%; inactive means the rest.

SMILES	USP17 inh	USP8 block	USP10 inh	USP28 block	USP30 inh
O=C(/C=C/c1ccc2c(c1)OCO2)Nc1nc2c(s1)COCC2	65	–	–	–	–
CC1=N[C@@]2(CC[C@@H]3CN(C(=O)Nc4ccc(F)cc4)C[C@@H]32)C(=O)N1CC1CC1	–	–	–	–	–
CS(=O)(=O)N1CCCCCC1C1CCN(c2ncccc2C#N)CC1 (stereo unspecified)	–	–	–	–	–
CC1=C(C(=O)Nc2ccccn2)C(c2ccc3c(c2)OCO3)n2ncnc2N1 (stereo unspecified)	–	–	–	33.2	–
Cc1c(CCC(=O)N2CC[C@@]3(O)CCCC[C@H]3C2)c(=O)oc2cc(OCc3ccc(F)cc3F)ccc12	·	–	–	–	35
COc1ccc(NC2c3ccccc3C(=O)N2c2ccccn2)cc1 (stereo unspecified)	57	83	–	–	–
O=c1[nH]c(C2CCN(S(=O)(=O)c3ccccc3)CC2)nc2c1nnn2Cc1c(Cl)cccc1Cl	–	–	32	–	39
COc1cccc(CC(=O)Nc2cccc(S(=O)(=O)N3CCOCC3)c2)c1	–	–	–	–	–
COc1ccc(C(=O)Nc2ccc(Cn3cncn3)cc2)cc1F	–	–	–	35	–
CCN1CCN(c2ccc(C(=O)O)cc2NS(=O)(=O)c2ccc(C(C)C)cc2)CC1	–	81	–	–	–
O=C(Nc1ccc(-n2cnc(C(=O)N3CCc4ccccc4C3)c2)nc1)C1CC1	–	–	–	–	–
O=C(Cn1c(=O)[nH]c2c(-c3ccccc3)c[nH]c2c1=O)N1CCCCCC1	–	46	–	–	–
COc1ccc(CNC(=O)Cn2cnc(S(=O)(=O)N3CCCC3)c2)cc1	–	–	–	–	–
Cc1n[nH]c(C)c1-c1cnc(CC2CCCN(S(C)(=O)=O)C2)cn1 (stereo unspecified)	–	–	–	–	–
CC1CN(S(=O)(=O)c2ccc3ncsc3c2)Cc2ccccc2N1C (stereo unspecified)	–	–	–	–	–
Cc1ccc(CN2CC[C@@H]3[C@@H]2CCN3S(=O)(=O)C2CC2)o1	–	–	–	–	–
CC(C(=O)Nc1ccccc1)n1cnc2nc(N3CCCCC3)ncc2c1=O (stereo unspecified)	69.5	–	–	–	–
O=C(O)Cc1ccccc1C(=O)Nc1ccc2c(c1)CCC2	–	–	–	–	–
CS(=O)(=O)Nc1cccc(CNC(=O)c2nc(-c3ccccc3)n(-c3ccccc3)n2)c1	–	37.7	–	–	–
O=C(CCCn1c(=O)c2cccn2c2cccnc21)NCc1ccc(Cl)cc1	–	–	–	–	–
CCOc1ccc(NC(=O)COC(=O)c2n[nH]c3ccccc23)cc1	–	–	–	–	–
CS(=O)(=O)N1CCC2(CCC(c3cccnc3)c3ccccc32)CC1 (stereo unspecified)	–	–	–	–	–
COc1ccc(C)cc1N(C)C(=O)c1noc2c1CCc1sccc1-2	–	–	–	–	30
CCOc1ccc(NS(=O)(=O)c2ccc(NC(=O)COc3ccccc3C)cc2)cc1	–	–	–	–	43
COC(=O)c1ccc(NC(=O)CCc2nnc3ccc(N4CCOCC4)nn23)cc1	31	–	–	–	–
SMILES	USP17 inh	USP8 block	USP10 inh	USP28 block	USP30 inh
Cc1c(Cl)cccc1NS(=O)(=O)c1ccc(N2CCCCS2(=O)=O)cc1	–	–	–	–	40
O=C(NC1CC1)c1cn(-c2ccc(Cl)cc2)nn1	·	–	–	–	–
C[C@@H]1CC[C@]2(C(=O)O)CC[C@]3(C)C(=CCC4[C@@]5(C)CC[C@H](O)C(C)(C)C5CC[C@]43C)C2[C@H]1C (stereo partly specified)	–	–	–	–	35
COc1ccc(CC(NC(C)=O)C(=O)NC2CCN(c3c(Cc4ccccc4)c(C)nc4ncnn34)CC2)cc1OC (stereo unspecified)	47	–	–	–	71
CC(NC(=O)C1(c2ccc(F)cc2)CCCC1)c1nc2ccccc2[nH]1 (stereo unspecified)	–	–	–	–	–
O=c1[nH]c(C2CCN(S(=O)(=O)c3cccc4ccccc34)CC2)nc2c1nnn2Cc1ccccc1Cl	–	–	–	33	31
Cc1cc(OCCOCCN2CCN(C)CC2)cc(C)c1Cl	–	–	–	33	–
O=C(Nc1nnc(C2CC2)s1)c1ccc(OCC2CCCO2)cc1 (stereo unspecified)	64	–	–	–	–
CCc1nc(N)n(CC(=O)N2CCCc3ccccc32)c(=O)c1C	76	–	–	–	54
O=c1ccc(-c2noc(CCC3CCCC3)n2)c[nH]1	–	–	–	43	–
CCN(C(=O)c1cc2c(Cl)nc3ccccc3c2s1)c1ccccc1F	–	–	–	–	71.2
CCc1ccc(CN2CC[C@H]3[C@H]2CCN3C(=O)c2cnn(C)c2)o1	–	–	–	–	–
Cc1cccnc1NC(=O)c1noc2c1CCc1sccc1-2	–	–	–	–	–
COc1ccc(CCNC(=O)c2cc3c(s2)-c2ccccc2OC3)cc1	36.8	–	–	·	·
CCOc1cc2c(cc1OCC)C1CC(=O)N(c3ccc(Cl)cc3)C(=O)N1CC2 (stereo unspecified)	–	–	–	–	–
O=C(Nc1sc2c(c1C(=O)NCc1cccnc1)CCCC2)c1csnn1	49	–	–	38	–
Nc1nc(OCc2ccccc2)c2[nH]c(/C=C/c3cccs3)nc2n1	–	72	–	67	84
Cn1c(=O)c(Cl)nc2c(OCc3ccccc3)nc(N)nc21	–	–	–	–	–
Cc1ccc(NC(=O)CC2=NC(=O)C(CC(=O)Nc3ccccc3C)S2)cc1 (stereo unspecified)	–	39	–	–	–
O=C(NCc1ccc2c(c1)OCO2)c1cc2c(s1)CCC2	48	79	47	44	–
Cn1c(=O)c2c(SCC(=O)N3CCCC3)nc(-c3cccc(Cl)c3)nc2n(C)c1=O	–	–	–	–	–
CCN1C[C@H]2COc3cc(OC)ccc3[C@H]2N(C(=O)c2ccc(OC)cc2)CCC1=O	–	–	–	–	–
O=c1c2ccccc2c2ccccc2c(=O)n1-c1ccc2c(c1)OCO2	–	–	–	–	–
CCOc1cc2c(cc1OCC)C(c1cc3c(cc1Br)OCO3)NCC2 (stereo unspecified)	–	–	–	–	–
N#Cc1cccc(NC(=O)COC(=O)c2n[nH]c3ccccc23)c1	47	–	31	–	–
SMILES	USP17 inh	USP8 block	USP10 inh	USP28 block	USP30 inh
COc1ccc(C2C3=C(NCCN=C3c3ccccc3)C(=O)N2c2ccccc2)cc1OC (stereo unspecified)	–	–	–	–	–
CC1CCC2(C(=O)O)CCC3(C)C(=CCC4C5(C)CCC(O)C(C)(C)C5CCC43C)C2C1C (mixture of isomers)	–	–	–	–	40
Cc1c(C)n(-c2ccccc2)c2ncn(CC(=O)NCCCc3ccccc3)c(=O)c12	70	–	–	–	–
COc1c([C@@H](O)CC(C)C)ccc2c1C(=O)OCc1cc(C)cc(O)c1O2	–	–	–	–	–
CCc1ccccc1N1CC(c2nnc(NC(=O)CCc3ccccc3)s2)CC1=O (stereo unspecified)	30.2	–	–	–	–
Cc1cc(-c2cc(CC3CCN(C(=O)C(C)(C)C)CC3)ncn2)n[nH]1	–	–	–	–	–
COc1ccc(C(=O)O)cc1S(=O)(=O)N1CCCc2ccccc21	42	80	–	–	–
CSc1nnc(-c2ccc(C(C)(C)C)cc2)n1Cc1ccccc1	–	–	–	–	33
O=C(NCc1ccccc1F)c1nc2n(n1)-c1ccccc1S(=O)(=O)N2	–	–	–	–	–
Cc1cc2c(cc1S(=O)(=O)N1CCCC(C)C1)OCC(=O)N2 (stereo unspecified)	41	–	–	·	·
